# Hit rate of the full screen: of about 69,000 compounds, about 8,600 (12%) showed an effect of 50% or more. This excerpt belongs to a sample that is enriched for strong results.
# Tested on: Plasmodium berghei
# Assay: Screen against P. berghei liver stage (PbLuc), transformed with Luciferase, at 10uM
# Type: functional, HepG2
# Conditions: tested at 10 uM
row,Structure (SMILES),INHIBITION [%]
1,COCC1CN(Cc2ccsc2)Cc2nn(C)cc21 (stereo not drawn),22.2
2,COc1ccc(CNCCC(=O)N2CCc3sccc3C2)cc1O,76.2
3,COCC(=O)N1CCC2(CC1)CC(=O)N(Cc1ccc(Cl)cc1)C2,14
4,Cc1cccc(-c2nc(CN3CCCC3Cn3cc(C)cn3)no2)c1 (stereo not drawn),83.2
5,c1ccc(-c2cc(CN3C[C@H]4CC[C@@H](C3)N(CC3CC3)C4)on2)cc1,48.2
6,COCC1CN(S(C)(=O)=O)Cc2ncn(CC3CC3)c21 (stereo not drawn),-3.1
7,O=C(NCCC1CCCCO1)c1cc(COc2cncc(Cl)c2)on1 (stereo not drawn),59.3
8,c1ccc(-c2nnc([C@H]3CCN(C4CCC4)C3)o2)cc1,46.4
9,CC(C)CN1CCC(c2nc3ccc(NC(C)C)cn3n2)CC1,30.3
10,CO[C@H]1CC[C@H]2[C@H]1OCCN2Cc1ccc(F)c(F)c1,22.4
11,CC(=O)c1cccc(NC(=O)N(CCO)C2CCc3ccccc32)c1 (stereo not drawn),24.8
12,COCCC(=O)N1CCN(CC(C)C)c2nc(C)ccc2C1,7.24
13,Cn1cc(C(=O)NCC2CCN(C(=O)NC3CCCCC3)CC2)cn1,-3.7
14,c1cnnc(N[C@@H]2CC[C@@H]3CN(Cc4c[nH]c5ccccc45)C[C@@H]32)c1,31.6
15,CCc1nc(C2CCCN2CCCS(N)(=O)=O)no1 (stereo not drawn),31.9
16,COc1ccc(C2=Nn3c(CN)nnc3-c3ccccc3C2)cc1,64
17,COc1ccccc1CCN1CCCC(CN(C)Cc2c[nH]c(C)n2)C1 (stereo not drawn),85.7
18,COc1ccc(Cl)cc1NCCC(=O)NCCNc1cnccn1,14.4
19,CC(=O)c1cccc(-c2nc3c([nH]2)CCNC3)c1F,37.8
20,CCC(C)c1cc(C(=O)N(CC(=O)NC)c2cccc(F)c2)on1 (stereo not drawn),3.04
21,CC(Cn1cccn1)NC(=O)NCc1ccnc(OC2CCCC2)c1 (stereo not drawn),23.5
22,COCCCN(Cc1cnc(-c2cccs2)nc1)C1CCN(C)CC1,13

row,Structure (SMILES),INHIBITION [%]
1,Cc1noc(Cl)c1CCC(=O)N1CCN(Cc2ccncc2)CC1,1.78
2,CCNC(=O)N1CCC(=Cc2ccccc2)CC1,63.3
3,CN(C)C(=O)c1cccc(C2CNCCN2C)c1 (stereo not drawn),15.255
4,Cc1cc(F)ccc1-n1cc(O)c(C(=O)NCC[S+](C)[O-])n1 (stereo not drawn),36.2
5,COC(=O)CC(c1ccc(OC)c(O)c1)c1oc(C)cc(=O)c1O (stereo not drawn),3.31
6,CCCS(=O)(=O)N1CCCN(CCCOC)CC1,-13.6
7,CS(=O)(=O)c1snnc1C1CCCN(Cc2ccncc2)C1 (stereo not drawn),9.93
8,COc1ccnc(N2CCN(C(=O)Cc3csc(C)n3)CC2)n1,-55.4
9,CCc1ncc2c(n1)CN(CC(=O)Nc1cccnc1)CC2,19.4
10,CCCc1nc(C)c(C(=O)NCCNc2ncccn2)s1,19.6
11,Cn1ncc2c(N3CCN4CCCCC4C3)nc(C3CCCC3)nc21 (stereo not drawn),-24.8
12,O=c1oc(-c2cccs2)nn1CC(O)c1ccccc1F (stereo not drawn),35.4
13,CCC1=N[C@@]2(CC[C@@H]3CN(CC)C[C@@H]32)C(=O)N1C,23.1
14,Cc1nc(C)c(CN2CCOC(CNc3cccnn3)C2)s1 (stereo not drawn),41.5
15,Cc1csc(CN(C)C(=O)c2cccc(CCC(C)(C)O)c2)n1,34.9
16,Cc1cnn(C2CCCN(C(=O)c3cn4ccccc4n3)C2)c1 (stereo not drawn),22.3
17,CCc1cnc(NCC(C)Oc2cccnc2)nc1 (stereo not drawn),-5.19
18,CCc1nc(C2CCCN2C(=O)c2cc[nH]n2)no1 (stereo not drawn),58.5
19,COc1ccc(C(C)Nc2ncc(C(N)=O)cc2Cl)cc1F (stereo not drawn),-138
20,CNc1cc(C2CN(Cc3cccnc3NC)CCO2)nc(C)n1 (stereo not drawn),1.62
21,CN(Cc1ccc2nsnc2c1)C(=O)Cn1ncc(N(C)C)cc1=O,5.46
22,CC(O)CN1CCN(Cc2coc(-c3ccc(Cl)cc3)n2)CC1 (stereo not drawn),47.1

row,Structure (SMILES),INHIBITION [%]
1,COc1ccccc1OC1(C(=O)O)CCN(c2nccnc2C)CC1,8.47
2,COC(=O)C(C)NCc1ccc2[nH]c(C)c(C)c2c1 (stereo not drawn),46.4
3,CC(=O)CN1CC2(CCNCC2)COc2ccccc2S1(=O)=O,26.3
4,CSc1nc(N)c2c(n1)N=C1COC(=O)C1C2c1cccc(Cl)c1 (stereo not drawn),15.9
5,CC(C)CCN(C)Cc1ccccc1-c1nc(C(C)C)cc(=O)[nH]1,-6.83
6,Cc1cccc(C(=O)NCc2ccc(N3CCCCCC3)nc2)n1,87.3
7,COc1ccccc1CNC(=O)C[S+]([O-])Cc1cc(C)on1 (stereo not drawn),-9.19
8,COc1ccc(C)cc1CCNS(=O)(=O)c1ccc2c(c1)CCC(=O)N2,56.3
9,Cc1cnn(-c2ccc(C(=O)N3CCN(C)CC3C)cc2)c1 (stereo not drawn),-15.3
10,Cn1ccnc1CN1CCC(c2nnc(Cn3cccn3)n2C)CC1,16.3
11,CCC(=O)NCCCn1c(-c2cccnc2C)cc2cccnc21,10.9
12,COCC(=O)N1CCN(Cc2cc(F)cc(Br)c2)CC1,-10.9
13,CCc1noc(C2CCCCN2C(=O)c2cc(C)oc2C)n1 (stereo not drawn),78.1
14,COCCN1CC2(CCN(C(=O)c3ccno3)CC2)c2ccccc21,-14.7
15,O=C1CC(c2ccc3c(c2)OCO3)c2snc(C(=O)O)c2N1 (stereo not drawn),15.1
16,CCN1CCC2(CC1)C(=O)N(c1ccc(C)nc1)CCN2CC(C)C,36.4
17,CN(Cc1ccncn1)C(=O)CCC(=O)NC1CCCC1,39.4
18,Cc1cc(-c2cc(C3CCOC3)c(C#N)c(N)n2)ccc1Cl (stereo not drawn),23.9
19,Cc1occc1C(=O)N1C[C@@H](C(=O)NCc2ccco2)C[C@H]2OCC[C@H]21,32.2
20,N#CC1(C(=O)N2CCOC(c3ccc(Cl)cc3)C2)CCCC1 (stereo not drawn),57.1
21,CC(C)CCn1[nH]c(CNc2ccccc2)nc1=O,-7.9
22,O=C1CCC(=O)N1c1nn(Cc2ccccc2Cl)cc1Cl,20.4

row,Structure (SMILES),INHIBITION [%]
1,Cc1ccc(C(NC(=O)C2CC2)c2cccc(S(C)(=O)=O)c2)cc1 (stereo not drawn),52.5
2,COC(=O)NCC(=O)N1CCCn2nc(CN3CC[C@H](F)C3)cc2C1,59.1
3,COCCN1CCO[C@@H]2CN(Cc3cc(OC)cc(OC)c3)C[C@@H]2C1,39.3
4,Cc1[nH]c2c(C)ccc(C)c2c1CC(=O)NCCNc1cccnc1,-17.2
5,CC(C)N(C)[C@@H]1CCN(Cc2nccs2)[C@H]1Cc1ccncc1,24.6
6,COc1ccc(CN2CC[C@H]3[C@H]2CCN3C(=O)c2cnn(C)c2)cc1,39.8
7,O=C(Nc1ccc(Br)cc1F)c1ccc(N2CCCCC2)nn1,10.8
8,CCN1CCOC(CNCc2ccccc2OCc2cccnc2)C1 (stereo not drawn),-46.55
9,CC(C)CN1CC2(CCN(C(=O)C3CNC(=O)N3)CC2)CC1=O (stereo not drawn),53
10,CC(C(=O)NCc1ccc(N2CCCCC2)nc1)n1cncn1 (stereo not drawn),7.12
11,Fc1ccc(CN2C[C@@H](OCc3ccccn3)[C@H]3COC[C@H]32)cc1,43.9
12,CCn1ccnc1CN1CCN(Cc2cnc(C)cn2)CC1C (stereo not drawn),13.2
13,CSc1cc2c(cc1NC(=O)NCC(C)(C)C(N)=O)OCCO2,48.5
14,COc1cccc(-c2nc(CC(=O)NC3(C)CCS(=O)(=O)C3)cs2)c1 (stereo not drawn),-10.1
15,CC(C)n1cnc2c1C(C(=O)N(C)C)N(Cc1ccccc1)CC2 (stereo not drawn),4.61
16,Cn1c2ncccc2c(=O)n1CC(=O)NCCc1c(F)cccc1F,39.6
17,O=C(O)c1cc(C=Cc2ccc3ccccc3c2)ncn1,-57
18,COc1cccc(N2CCN(Cc3ccc(NC(C)=O)cc3)CC2=O)c1,38.5
19,CCC(c1ccccc1)S(=O)(=O)CCO (stereo not drawn),61.8
20,Cn1c(=O)[nH]c(=O)n2c(CC(=O)Nc3c(Cl)cccc3Cl)cnc12,9.32
21,O=C(Nc1ccc2c(c1)OCCO2)N1CCCC1c1ccco1 (stereo not drawn),-0.87
22,CNc1cc(C(=O)N2CCOC(C(=O)NC3CCCC3)C2)ccn1 (stereo not drawn),-23.4

row,Structure (SMILES),INHIBITION [%]
1,COc1cccc(CNC(=O)c2nc3c(o2)CN(C(=O)N(C)C)C3)c1,48.2
2,CN1CCOC(CNCc2csc(C3CCCC3)n2)C1 (stereo not drawn),45.1
3,CN(Cc1nc2ccsc2c(=O)[nH]1)CC1CCCCC1,-21.8
4,NC1CC(C(F)(F)F)=NC=C1c1ccccc1 (stereo not drawn),4.08
5,Cc1cnc(N2C[C@@H]3[C@@H](C2)OCC(=O)N3CC2CC2)nc1,31.9
6,CC1=N[C@@]2(CC[C@@H]3CN(CC(C)C)C[C@@H]32)C(=O)N1CC(C)C,39.2
7,CC(c1ccc(S(N)(=O)=O)cc1)N(C)C(=O)c1ccccc1I (stereo not drawn),-43.5
8,CSCCc1n[nH]c2c1CN(S(=O)(=O)c1cn(C)c(C)n1)CC2,-10.8
9,C[C@H]1CN(C(=O)c2cccnc2)C[C@@]12CCN(CCN1CCCC1)C2=O,23.6
10,N#Cc1ccccc1C(=O)N1C[C@@H]2CC[C@H]1CN(Cc1ccccc1)C2,27.6
11,Cc1sc2nc(CCN)nc(N3CCS(=O)(=O)CC3)c2c1C,31.3
12,CC(C)[C@@H]1CN(C(=O)c2ccc3c(c2)CCCO3)C[C@H]1NS(C)(=O)=O,71.1
13,Fc1ccc(C2(CNCC(F)F)CCOC2)cc1 (stereo not drawn),22.5
14,CC(C)NC(=O)N1CCN(CC2CC2)c2ncccc2C1,30.3
15,CCc1nc(CCn2ccc3nc(OC)c(C#N)cc3c2=O)no1,32.3
16,O=C(NCCn1ccnc1)N1CCN(Cc2ccsc2)CC1,19.5
17,CN1CCN(c2ccc(F)cc2NC(=O)NCc2ccon2)CC1,51.6
18,c1cc2nccc(CC3CCCN(Cc4c[nH]cn4)CC3)c2cn1 (stereo not drawn),75.3
19,CN(C)C(=O)CN1CCC2(C1)CN(CC1CCOC1)C2 (stereo not drawn),8.31
20,Cc1ccc2[nH]c(C3CCN(C)CC3)nc2c1,-17.9

# — ChEMBL document CHEMBL4513216, “Probing the Open Global Health Chemical Diversity Library for Multistage-Active Starting Points for Next-Generation Antimalarials” (ACS Infect Dis, 2020)
